DT40 TDP1 CPT: growth inhibition of DT40 Tdp1-/-;hTDP1 cells with camptothecin (screen for TDP1 inhibitors); chicken DT40 Tdp1-/-;hTDP1 cells + 20 nM CPT, ATP luminescence, 48 h; Potency, µM (top dose mostly 46.2 µM), without a hit: top-dose activity change, negative = growth inhibition, usual class: inhibitors; 420,000 tested, 12% active; AID 686979; note: potency is the fitted concentration of half-maximal effect; % is set by controls: 0 for no effect and ±100 for the full control effect; nearly all actives have a fitted effect of over 55% in size
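Chicken DT40 Tdp1-/- cells complemented with human TDP1, 400 cells/well, exposed to compounds plus 20 nM camptothecin for at least 48 h at 37 C; viability read as ATP content by CellTiter-Glo luminescence.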
DRD3 agonist: agonists of human D3 dopamine receptor | P35462 | D3R DiscoveRx beta-arrestin cells, luminescence, 90 min | max activation, % | 410,000 tested, 0.58% active | AID 652048; in the data active = max activation above about 30%; note: 0% is about no effect
Target sequence (P35462 whole entry, looked up): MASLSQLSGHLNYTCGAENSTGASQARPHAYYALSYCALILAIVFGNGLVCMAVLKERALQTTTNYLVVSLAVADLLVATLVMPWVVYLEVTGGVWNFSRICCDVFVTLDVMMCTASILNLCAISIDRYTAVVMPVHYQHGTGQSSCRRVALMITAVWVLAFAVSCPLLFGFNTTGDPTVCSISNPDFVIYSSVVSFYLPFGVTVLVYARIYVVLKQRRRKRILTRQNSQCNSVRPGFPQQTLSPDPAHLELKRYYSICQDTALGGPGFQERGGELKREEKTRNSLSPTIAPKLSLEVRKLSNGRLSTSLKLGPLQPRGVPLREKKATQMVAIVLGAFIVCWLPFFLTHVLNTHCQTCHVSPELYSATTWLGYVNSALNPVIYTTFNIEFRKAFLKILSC
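Agonist mode: compounds and dopamine controls were applied to plated cells for 90 min at 37 degrees C after an overnight attachment at 1500 cells/well. Luminescent read-out followed 30 - 60 minutes at room temperature with DiscoveRx detection reagent.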
ClpP mod: qHTS Assay for Activators of ClpP; AID 651965, 2013; ATP-dependent Clp protease proteolytic subunit (Bacillus subtilis (strain 168)), P80244; Potency, µM (highest dose often 57.5 µM), without a hit: at the highest dose activity change, negative = active; purified B. subtilis ClpP, FRET peptide cleavage, 20 min; 340,000 tested, 1.9% active; active = well fitted falling curve with a large enough effect; inconclusive = small, poorly fitted or top-dose-only effect; inactive = no such curve, though single readings can be large or run the other way; note: potency is the fitted concentration of half-maximal effect; the source files actives as falling curves though it sought activators and does not explain the sign; nearly all actives have a fitted effect of over 65% in size
Target sequence (P80244 whole entry, looked up): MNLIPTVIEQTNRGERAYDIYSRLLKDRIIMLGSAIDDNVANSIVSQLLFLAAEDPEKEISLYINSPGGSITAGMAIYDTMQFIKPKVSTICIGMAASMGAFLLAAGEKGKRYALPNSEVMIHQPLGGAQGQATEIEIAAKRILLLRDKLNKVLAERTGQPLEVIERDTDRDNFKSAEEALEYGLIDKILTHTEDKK
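Buffer: 100 mM Tris/HCl pH8, 100 mM KCl, 0.05% low protease BSA, 2.5% glycerol, 0.01% Tween-20. ClpP 10 microg/mL final; 20 min RT; delta FRET normalized to ADEP and DMSO controls.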
DRD3 antagonist: D3 dopamine receptor (human) antagonism | D3R cells, DiscoveRx beta-arrestin luminescence, antagonist mode; stronger effect = lower value | AID 652054 | P35462 | 360,000 tested, 2.5% active | max response, negative = inhibition, %; in the data active = max response below about -50%; inconclusive = no clear call, values can overlap the other calls; note: % is set by controls: 0 for no effect and ±100 for the full control effect
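Cells plated overnight at 1500 cells/well, then exposed to library compounds with dopamine controls for 90 minutes at 37 degrees C. DiscoveRx reagent added for 30–60 minutes at room temperature; luminescence read, quantitative HTS format.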
IL1B secr inh: blocks inflammasome-driven IL-1 beta release; THP-1 LPS/ATP IL-1B secretion, AlphaLISA, 16 h; stronger effect = lower value; activity change, % at 57.5 µM; 360,000 tested, 4.7% active; AID 743279; in the data active = activity change below about -50%; inconclusive = mostly about -30% to -49%; note: % is set by controls: 0 for no effect and ±100 for the full control effect
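Secreted IL-1B measured by AlphaLISA bead assay after 16 h compound exposure of THP-1 cells; compounds (final up to 57.5 uM) added 1 h before LPS (250 ng/mL) and ATP (1.25 mM) stimulation; lower signal means less secretion.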
TDP1 cell noCPT: qHTS for Inhibitors of human tyrosyl-DNA phosphodiesterase 1 (TDP1): qHTS in cells in absence of CPT. DT40 Tdp1-/- hTDP1 cells, no CPT, ATP luminescence, 48 h. Potency, µM (doses to about 46.2 µM), without a hit: top-dose activity change, negative = growth inhibition, actives largely listed as inhibitors. 420,000 tested, 15% active. AID 686978, 2013; note: potency is the fitted concentration of half-maximal effect; % is set by controls: 0 for no effect and ±100 for the full control effect; nearly all actives have a fitted effect of over 55% in size
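Growth kinetics read by CellTiter-Glo luminescence after ≥48 hr at 37 °C. Cells: DT40 Tdp1-/- stably carrying human TDP1, 400 per well, compound exposure in the absence of CPT (DMSO vehicle).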
Numbers without * were called inactive. Hits are enriched below; roughly 21% of the tested compounds scored in any of these assays. Unless noted, calls come from the whole dose curve; as a rule, active = well fitted inhibition curve with a large enough effect; inconclusive = small, poorly fitted or top-dose-only effect; inactive = flat fitted curve, though single readings scatter.

Screening CC(C)CCNc1nc(N)c([N+](=O)[O-])c(NCC2CCCO2)n1 (stereo not drawn) returned DT40 TDP1 CPT 15µM*, DRD3 agonist 4, ClpP mod 1%, DRD3 antagonist 9, IL1B secr inh 28 and TDP1 cell noCPT inconclusive.
`Cc1noc(C)c1C(=O)N1CCC2(CCN(C(=O)Nc3ccccc3)CC2)CC1` gave DT40 TDP1 CPT -5% and TDP1 cell noCPT -3%.
Screening O=C(O)c1cccc(N=NN2CCOCC2)c1 returned DT40 TDP1 CPT 4%, DRD3 agonist 2, DRD3 antagonist 6, IL1B secr inh -6 and TDP1 cell noCPT 3%.
Screening O=C(Nc1ccccc1C(=O)N1CCCCCC1)c1cccc([N+](=O)[O-])c1 returned DT40 TDP1 CPT -12%, DRD3 agonist -6, ClpP mod -1%, DRD3 antagonist -5, IL1B secr inh inactive and TDP1 cell noCPT -17%.
Screening CCOC(=O)c1cc(-c2ccc(C)cc2)n(CC(=O)NC2CCCCCC2)c1C returned DT40 TDP1 CPT 23µM*, DRD3 agonist 3, ClpP mod -1% and TDP1 cell noCPT inconclusive.
Screening Cc1cc(C)c(S(=O)(=O)Nc2ccc(-c3cn4ccccc4n3)cc2)c(C)c1 returned DT40 TDP1 CPT inconclusive, DRD3 agonist 1, ClpP mod inconclusive, DRD3 antagonist 18, IL1B secr inh inconclusive and TDP1 cell noCPT inconclusive.
For COc1cc(OC)cc(C(=O)NC(=S)Nc2nnn(C)n2)c1 the results were DT40 TDP1 CPT -4%, DRD3 agonist -10, ClpP mod -1%, DRD3 antagonist -17, IL1B secr inh 0 and TDP1 cell noCPT -1%.
CC1CCN(CCCCOc2ccccc2[N+](=O)[O-])CC1 was read as DT40 TDP1 CPT -37%, DRD3 agonist -22, ClpP mod 1%, DRD3 antagonist -83*, IL1B secr inh -62* and TDP1 cell noCPT -13%.
CN(c1ccccc1)S(=O)(=O)c1cccc(NC(=O)Cc2n[nH]c(=O)c3ccccc23)c1 was read as DT40 TDP1 CPT 13µM*, DRD3 agonist -3, ClpP mod -2%, DRD3 antagonist 20, IL1B secr inh 77 and TDP1 cell noCPT 12µM*.
Cc1cc(/C=C2\C(=N)N3N=CSC3=NC2=O)c(C)n1Cc1ccccc1 was read as DT40 TDP1 CPT -3%, DRD3 agonist -7, DRD3 antagonist -12 and TDP1 cell noCPT -14%.
CCC(=O)N1CCN(c2ccc(NC(=O)c3cc4ccccc4o3)cc2)CC1 was read as DT40 TDP1 CPT inconclusive, DRD3 agonist 3, ClpP mod inconclusive, DRD3 antagonist 11, IL1B secr inh -30 and TDP1 cell noCPT 18µM*.
COc1cc(C(=O)OCC(=O)Nc2sccc2C(N)=O)cc(OC)c1OC was read as DT40 TDP1 CPT 4.6µM*, DRD3 agonist 15, ClpP mod 2%, DRD3 antagonist 54, IL1B secr inh 78 and TDP1 cell noCPT 3.7µM*.
`COc1ccccc1-n1c(/C=C/c2c(C)n(C)c3ccccc23)nc2ccccc2c1=O` gave DT40 TDP1 CPT inconclusive, DRD3 agonist -7, ClpP mod -2% and TDP1 cell noCPT 3.7µM*.
O=C1c2cccnc2C(=O)N1Cc1ccc2c(c1)OCO2 was read as DT40 TDP1 CPT -1%, DRD3 agonist 41*, ClpP mod 0%, DRD3 antagonist 22, IL1B secr inh 6 and TDP1 cell noCPT -18%.
Cc1ccc(C)c(N2CCN(C(=O)c3cc4cc5ccc(C)cc5nc4s3)CC2)c1 was read as DT40 TDP1 CPT inconclusive, DRD3 agonist 8, ClpP mod 1% and TDP1 cell noCPT 6%.
COc1cc(O)c(C(CCN2CCOCC2)c2ccc3c(c2)OCO3)c(OC)c1 (stereo not drawn) was read as DT40 TDP1 CPT inconclusive, DRD3 agonist 5, ClpP mod 2%, DRD3 antagonist -17, IL1B secr inh -23 and TDP1 cell noCPT inconclusive.
For CCC(=O)N(Cc1ccco1)Cc1cc2cccc(C)c2n2nnnc12 the results were DT40 TDP1 CPT 6%, DRD3 agonist 3, ClpP mod -3%, DRD3 antagonist 5, IL1B secr inh -12 and TDP1 cell noCPT 20%.
Nc1sccc1C(=O)N1CCN(c2ccccc2)CC1 was read as DT40 TDP1 CPT 18µM*, DRD3 agonist -6, ClpP mod 0%, DRD3 antagonist inconclusive, IL1B secr inh -7 and TDP1 cell noCPT 16µM*.
Screening Cc1ccc(N2C(=O)N(CC(=O)Nc3ccccc3C(F)(F)F)C(=O)C2C)cc1 (stereo not drawn) returned DT40 TDP1 CPT -7%, DRD3 agonist 3, ClpP mod 16µM*, DRD3 antagonist 15, IL1B secr inh 8 and TDP1 cell noCPT -10%.
Screening Cc1cccc2cc(CN(Cc3cccnc3)C(=S)NCCCN(C)C)c(=O)[nH]c12 returned DT40 TDP1 CPT 13µM*, DRD3 agonist -7, DRD3 antagonist -8, IL1B secr inh -7 and TDP1 cell noCPT inconclusive.
COc1ccc(N2CCN(c3ccc(N4C(=O)COCC4=O)cc3[N+](=O)[O-])CC2)cc1 was read as DT40 TDP1 CPT inconclusive, DRD3 agonist -6, ClpP mod 28µM*, DRD3 antagonist -10, IL1B secr inh -4 and TDP1 cell noCPT 9.2µM*.
Screening C(=NN1CCCCCC1)c1ccc2ccccc2n1 returned DT40 TDP1 CPT inconclusive, DRD3 agonist -4, DRD3 antagonist 5, IL1B secr inh -4 and TDP1 cell noCPT 16µM*.
O=C(NCc1cccnc1)c1cc(-c2ccccc2)on1 was read as DT40 TDP1 CPT inconclusive, DRD3 agonist -28, ClpP mod 0%, DRD3 antagonist inconclusive, IL1B secr inh 48 and TDP1 cell noCPT inconclusive.
For COc1cc(NC(=O)c2cc([N+](=O)[O-])ccc2NC(=O)CNCc2ccccn2)cc(OC)c1 the results were DT40 TDP1 CPT 2%, DRD3 agonist 34*, ClpP mod 1%, DRD3 antagonist 19, IL1B secr inh 93 and TDP1 cell noCPT inconclusive.
For CC(=O)N1CC(=O)N(Cc2ccccc2)/C(=C/c2ccccc2)C1=O the results were DT40 TDP1 CPT -25%, DRD3 agonist -3, DRD3 antagonist 1, IL1B secr inh 0 and TDP1 cell noCPT -21%.
CCOC(=O)[C@]12CCC=C1N(Cc1ccc(Cl)cc1Cl)C(=O)[C@H](CC(=O)NCc1ccc(OC)c(OC)c1)C2 was read as DT40 TDP1 CPT 16µM*, DRD3 agonist -4, ClpP mod -1%, DRD3 antagonist -23, IL1B secr inh -22 and TDP1 cell noCPT inconclusive.
For COc1cc(NC(=O)c2cc(C)on2)cc(C(=O)Nc2cccc(C(F)(F)F)c2)c1 the results were DT40 TDP1 CPT inconclusive, DRD3 agonist 1, ClpP mod -4%, DRD3 antagonist -12, IL1B secr inh -17 and TDP1 cell noCPT inconclusive.

Source: PubChem BioAssay (National Center for Advancing Translational Sciences (NCATS))
